Assay [1] can be described thus: CCTE_Harrill_HTTr_Viability_MCF7: CCTE's 6-hour Cell Viability Assessment for the High-Throughput Transcriptomics (HTTr) Platform, in MCF-7 cells cultured in DMEM + 10% fetal bovine serum, Harrill Lab (AID 2284010). An outline of the steps: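 Read-out is propidium iodide gain of signal by high-content imaging, reflecting membrane integrity loss. Measurements are taken 6 h after dosing, eight concentrations per chemical, with DMSO serving as baseline for bidirectional curve fitting.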

Assay [2] in a line: CCTE_Harrill_HTTr_Apoptosis_MCF7: CCTE's 6-hour Apoptosis Assessment for the High-Throughput Transcriptomics (HTTr) Platform, in MCF-7 cells cultured in DMEM + 10% fetal bovine serum, Harrill Lab (AID 2284011). An outline of the steps: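 High-content imaging of CellEvent Caspase 3/7 Green signal follows a six-hour exposure, with eight concentrations per chemical. MCF-7 cells grown in DMEM plus 10% fetal bovine serum; activity fitted in both directions against DMSO.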

Assay [3] can be described thus: CCTE_Shafer_MEA_acute_burst_number: CCTE's Neural Acute Assay for Single-Electrode Bursts, Shafer Lab (AID 2284013). An outline of the steps: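 Primary rat cortical neurons on 16-electrode MEA wells, DIV 13 or 15, exposed to compound (0.03-40 uM; ≥3 wells); 40-min recordings at 37 C before and after treatment. Burst count expressed as percent change from baseline, DMSO as negative control.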

Assay [4] can be described thus: CCTE_Shafer_MEA_acute_burst_duration_mean: CCTE's Neural Acute Assay for Mean Burst Duration, Shafer Lab (AID 2284014).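 Also: hits are decreases in mean burst duration relative to DMSO controls.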 An outline of the steps: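 Mean burst duration was compared between a 40 min baseline and a 40 min recording in the presence of compound (0.03-40 uM, 37 C), giving percent change per well. Cultures were rat cortical neurons at DIV 13 or 15; wells needed ≥10 active electrodes.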

Assay [5] is described as follows: CCTE_Shafer_MEA_acute_interburst_interval_mean: CCTE's Neural Acute Assay for Mean Interburst Interval, Shafer Lab (AID 2284016).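 Also: percent change of mean interburst interval versus each well's own pre-dose baseline; curves fitted for decrease in interburst interval relative to DMSO.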 In a few lines:
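MEA recording of spontaneous network bursting in primary rat cortical cultures; mean interburst interval was compared before and after a 40-min compound exposure (0.03-40 uM) and expressed as percent change, relative to DMSO.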

Assay [6] in a line: CCTE_Shafer_MEA_acute_burst_percentage_mean: CCTE's Neural Acute Assay for Percentage of Spikes in a Burst, Shafer Lab (AID 2284017).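 As to AC50: curve fitted for loss of signal so potency reflects decreased burst percentage.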 In a few lines: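 Compounds were tested at 0.03-40 uM on primary rat cortical neuron networks grown over microelectrodes, with at least three wells per compound. Spontaneous firing was recorded for 40 min before and 40 min after dosing, and the change in burst percentage was computed per well.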

Assay [7] can be described thus: CCTE_Shafer_MEA_acute_burst_percentage_std: CCTE's Neural Acute Assay for Standard Deviation of Burst Percentage, Shafer Lab (AID 2284018).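 Also: fitted in the negative direction so actives lower burst percentage SD.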 An outline of the steps: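 Value is percent change from baseline in the across-electrode SD of spikes-in-bursts percentage, wells with >/= 10 active electrodes. Acute 40-min exposure to 0.03-40 uM on DIV 13 or 15 rat cortical cultures, recorded at 37 C after 40-min baseline.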

Assay [8] can be described thus: CCTE_Shafer_MEA_acute_per_network_burst_spike_number_mean: CCTE's Neural Acute Assay for Average Number of Spikes in a Network Burst, Shafer Lab (AID 2284019).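 As to AC50: curve fitted for loss of signal so actives reduce spikes per network burst.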 An outline of the steps:
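Percent change from baseline in mean spikes per network burst, spikes detected at 8x rms noise. Each compound at 0.03-40 uM in at least three wells of rat cortical cultures, recorded 40 min before and 40 min during exposure.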

A short description of assay [9]: CCTE_Shafer_MEA_acute_per_network_burst_spike_number_std: CCTE's Neural Acute Assay for Standard Deviation of Number of Spikes in a Network Burst, Shafer Lab (AID 2284020).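 Also: fitted for decrease in spike-number SD versus DMSO so actives lower it.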 An outline of the steps:
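Endpoint: percent change from 40 min baseline in standard deviation of spikes per network burst, after 40 min compound exposure (0.03-40 uM, 37 C). Cortical rat neurons on MEA at DIV 13 or 15; spikes detected at 8x rms noise, 300-5000 Hz band-pass.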

A short description of assay [10]: CCTE_Shafer_MEA_acute_per_network_burst_electrodes_number_mean: CCTE's Neural Acute Assay for Mean Number of Electrodes in a Network Burst, Shafer Lab (AID 2284021).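 Also: curves fitted for decreases only so hits reduce electrodes per burst.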 An outline of the steps: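 Percent change from baseline was computed as mean electrode count per network burst, comparing 40 min recordings before and during compound (0.03-40 uM) exposure. Cultures were rat cortical neurons at DIV 13 or 15, recorded on MEAs at 37 C with an adaptive 8x rms threshold.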

A short description of assay [11]: CCTE_Shafer_MEA_acute_network_burst_percentage: CCTE's Neural Acute Assay for Percentage of Network Bursts, Shafer Lab (AID 2284022).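 Also: curves fitted for loss so actives lower network burst percentage.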 An outline of the steps: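 Network burst percentage (spikes in network bursts divided by total spikes) recorded at 37 C over 40 min baseline and 40 min after compound, 0.03-40 uM, in rat cortical cultures at DIV 13 or 15. Analysed as percent change from baseline versus DMSO.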

The nature of assay [12]: CCTE_Shafer_MEA_acute_cross_correlation_area: CCTE's Neural Acute Assay for Area of Cross Correlation, Shafer Lab (AID 2284024).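 Also: rat primary cortical neuron networks on 48-well MEA at DIV 13 or 15 with 40 min exposure; area under pooled inter-electrode spike cross-correlation near zero lag as percent change from own baseline; curves fitted for loss of cross-correlation area so actives lower synchrony.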 In a few lines:
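Percent change in well-wide cross-correlation area (window around zero lag) between 40 min baseline and 40 min post-compound recordings, 37 C; rat cortical cultures on MEA at DIV 13 or 15, dosed 0.03-40 uM, wells needing >/= 10 active electrodes.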

Assay [13] in a line: CCTE_Shafer_MEA_acute_cross_correlation_HWHM: CCTE's Neural Acute Assay for Cross Correlation at Half Width at Half Maximum, Shafer Lab (AID 2284026).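 Also: percent change per well from pre-dose baseline in spike cross-correlogram half width; hits are a decrease in cross-correlogram half width relative to DMSO.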 In a few lines:
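Per-well percent change in cross-correlogram half width at half maximum, derived from 40-min recordings before and after compound (0.03-40 uM) at 37 C. Cultures were rat cortical neurons, DIV 13 or 15, with adaptive spike detection at 8x rms.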

Assay [14] can be described thus: CCTE_Shafer_MEA_acute_synchrony_index: CCTE's Neural Acute Assay for Synchrony, Shafer Lab (AID 2284027).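 Also: network synchrony index of spontaneous spiking in primary rat cortical neurons on MEAs; fitted for loss of signal so actives lower synchrony relative to DMSO.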 An outline of the steps:
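Plates equilibrated 20 min at 37 C, baseline recorded 40 min, compound (0.03-40 uM) added, then 40 min more recorded. Cells: primary rat cortical neurons, DIV 13 or 15. Per-well synchrony index change analysed in negative direction against DMSO.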

A short description of assay [15]: CCTE_Shafer_MEA_dev_firing_rate_mean: CCTE's Neural Network Formation Assay for Mean Firing Rate, Shafer Lab (AID 2284031).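 As to AC50: curve fitted for loss of firing so AC50 reflects decreased mean firing rate.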 In a few lines: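 Steps: seed rat cortical cells (1.5 x 10^5/well) with laminin on PEI-coated MEA; dose day 0; record DIV 5/7/9/12, full media and compound exchange after DIV 5 and 9 recordings; compute well-mean firing rate AUC.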
Assay [16] in a line: CCTE_Shafer_MEA_dev_per_burst_spike_percent: CCTE's Neural Network Formation Assay for Percent of Spikes in a Burst, Shafer Lab (AID 2284032).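 As to AC50: fitted as a decrease in burst spike percentage below DMSO baseline.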 In a few lines: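 Value is trapezoidal AUC over recordings on days 5, 7, 9 and 12 of the well-mean fraction of spikes falling in single-electrode bursts; rat cortical cultures exposed continuously from plating, treatment renewed DIV 5 and 9, fitted downward against DMSO.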

Assay [17] can be described thus: CCTE_Harrill_HTTr_CellCount_MCF7: CCTE's Cell Proliferation Assessment for the High-Throughput Transcriptomics (HTTr) Platform, Harrill Lab (AID 2284012; active = hit-call score of the fitted dose curve at least 0.9, where 1 is the maximum;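 also: cells exposed to compound for six hours; intended direction is loss of nuclei count meaning fewer cells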). In a few lines:
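Cell count served as viability reporter: loss of Hoechst-stained nuclei, counted by high content imaging, marks decreased growth or survival. Exposure was 6 h in MCF-7 cells across eight concentrations, with DMSO as baseline.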

Assay [18] in a line: CCTE_Deisenroth_AIME_384WELL_CTox_Active: Cytotoxicity Assessment (CTOX) in CCTE's 384-well Estrogen Receptor Transactivation Assay with AIME metabolic competence (metabolism positive), Deisenroth Lab (AID 2284037; active = hit-call score of the fitted dose curve at least 0.9, where 1 is the maximum;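 also: chemicals first conditioned 2 h by alginate-bound induced rat liver S9 before cells; activity means signal loss indicating cell death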). An outline of the steps:
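Cytotoxicity in VM7Luc4E2 breast cells, 24 hour, measured as protease-substrate fluorescence loss, after 2-hour metabolic conditioning with induced rat hepatic S9 in alginate microspheres. Concentrations 0.002 - 200 uM, 10 points, bidirectional fitting.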

Assay [19] addresses Estrogen receptor (Homo sapiens) (UniProt P03372). As to the kind of experiment: CCTE_Deisenroth_AIME_384WELL_LUC_Active: CCTE's 384-well Estrogen Receptor Transactivation Assay with AIME metabolic competence (ERTA luciferase; metabolism positive), Deisenroth Lab (AID 2284030; active = hit-call score of the fitted dose curve at least 0.9, where 1 is the maximum). In a few lines:
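VM7Luc4E2 breast cells were given, for 24 hours, medium pre-incubated for 2 hours with parent chemical (0.002-200 uM, 10 concentrations) and alginate-encapsulated phenobarbital/beta-naphthoflavone-induced rat hepatic S9. Luciferase gain of signal was fitted against 17beta-estradiol; n=4 or more.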

“And” between values parts separate entries of the source, which are not always exact repeats. Identical values can stand only once. Inconclusive results are not listed. Where a structure was tested more than once in an assay, its records may differ in their call. The source made the active and inactive calls. The calls were made as follows, unless noted: active = hit-call score of the fitted dose curve at least 0.9, where 1 is the maximum; inactive = score below 0.9.

Estrogen receptor (Homo sapiens), sequence (P03372 whole entry, looked up): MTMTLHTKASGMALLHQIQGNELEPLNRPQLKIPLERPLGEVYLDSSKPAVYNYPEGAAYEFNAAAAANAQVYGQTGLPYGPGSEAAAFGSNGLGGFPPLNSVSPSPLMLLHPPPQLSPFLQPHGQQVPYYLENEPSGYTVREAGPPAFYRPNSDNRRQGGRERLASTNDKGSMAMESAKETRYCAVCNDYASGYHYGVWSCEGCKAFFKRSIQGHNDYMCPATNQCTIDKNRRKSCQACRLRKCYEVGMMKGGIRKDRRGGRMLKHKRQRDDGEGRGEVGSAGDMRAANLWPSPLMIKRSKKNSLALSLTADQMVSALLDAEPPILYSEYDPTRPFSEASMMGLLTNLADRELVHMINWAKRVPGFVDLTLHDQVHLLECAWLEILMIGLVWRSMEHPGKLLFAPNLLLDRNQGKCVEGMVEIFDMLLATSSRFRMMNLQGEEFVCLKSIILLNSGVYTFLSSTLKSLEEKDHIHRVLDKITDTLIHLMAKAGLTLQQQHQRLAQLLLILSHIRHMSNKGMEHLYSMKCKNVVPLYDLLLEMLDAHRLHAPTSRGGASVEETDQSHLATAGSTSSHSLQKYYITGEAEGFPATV

Regarding `CCOP(=S)(Oc1cnc(C(C)(C)C)nc1)OC(C)C` (centres undefined), the result in [1], in assay [2], in [3], in assay [4], in [5] and in [7] was inactive. For the same compound, the call in assay [12] and in assay [15] was inactive. For the same compound, the half-maximal activity concentration (AC50) in assay [6] is 35.6 µM (active); in assay [8], 20 µM (active); in [9] it was 28 µM (active); in [10], 20 µM (active); in assay [11], 24.6 µM (active); in assay [13], 26.9 µM (active). In addition, the AC50 is 31 µM (active) in [14]; 12.2 µM (active) in assay [15]; 89.1 µM (active) and 12.9 µM (active) in assay [16].

As to `COc1ccc(C(=CC(=O)N2CCOCC2)c2ccc(Cl)cc2)cc1OC`, the result in [1], in [2], in [17] and in [18] was inactive.

Consider `CCOP(=S)(OCC)Oc1ccc([N+](=O)[O-])cc1`, for which the outcome in assay [1], in [2], in assay [17], in [15] and in [16] was inactive.

For `COP(=O)(OC)SCn1c(=O)oc2cc(Cl)cnc21`, the result in assay [1], in assay [2], in [17], in assay [19] and in assay [18] was inactive.

As for `CC(C)N(C(=O)SCC(Cl)=C(Cl)Cl)C(C)C`, the outcome in assay [1], in [2], in [3], in [4], in assay [5] and in assay [8] was inactive. Besides, the call in [12] and in [15] was inactive. Moreover, the concentration at half-maximal activity (AC50) was 11.9 µM (active) in assay [5]; 20 µM (active) and 15 µM (active) in assay [6]; 20 µM (active) and 7.81 µM (active) in assay [7]; 5.79 µM (active) in assay [8]; 10.2 µM (active) and 9.26 µM (active) in assay [9]; 11.5 µM (active) and 5.51 µM (active) in [10]. The AC50 was 25.7 µM (active) and 20 µM (active) in [11]; 20 µM (active) and 15 µM (active) in assay [13]; 20 µM (active) and 19 µM (active) in assay [14]; 24.4 µM (active) in [16].

Consider `CCOP(=O)(SC(C)CC)N1CCSC1=O` (centres undefined), for which the outcome in assay [1], in assay [2], in [15], in assay [16] and in [18] was inactive.

Turning to `CN(C)NC(=O)CCC(=O)O`, the result in assay [1], in assay [2], in assay [3], in [4], in assay [5] and in assay [6] was inactive. The result in assay [7], in [8], in assay [9], in [10], in assay [11] and in assay [12] was inactive. Besides, the compound was called inactive in assay [13] and in assay [14].

Regarding `C#CCC1=C(C)C(OC(=O)C2C(C=C(C)C)C2(C)C)CC1=O` (centres undefined), the result in assay [1], in assay [2], in assay [5], in assay [8], in [12] and in [13] was inactive. Also, the result in assay [15] and in [18] was inactive. The half-maximal activity concentration (AC50) in [3] was 13.3 µM (active); in [4], 15.5 µM (active); in [6], 12.7 µM (active); in assay [7], 19.9 µM (active); in assay [9], 19.9 µM (active); in assay [10], 5.78 µM (active). The concentration at half-maximal activity (AC50) is 14.6 µM (active) in assay [11], 17.8 µM (active) in assay [14] and 9.95 µM (active) in assay [16].

`Nc1nc(N)nc(NC2CC2)n1`: the outcome in assay [1], in assay [2], in assay [17] and in [18] was inactive.

Source of the values: PubChem BioAssay (EPA / NIEHS).
